Screens: PubChem, National Center for Advancing Translational Sciences (NCATS)
Hits are enriched below; roughly 19% of the tested compounds scored in any of these assays.
DT40 TDP1 no CPT = qHTS for Inhibitors of human tyrosyl-DNA phosphodiesterase 1 (TDP1): qHTS in cells in absence of CPT | Potency, µM (series often up to 46.2 µM), usual class: inhibitors | actives 15% (n = 420,000) | DT40 Tdp1-/- hTDP1 cells, no CPT, ATP luminescence, 48 h | AID 686978, 2013; note: nearly all actives have a fitted effect of over 55% in size
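Chicken DT40 Tdp1-/- cells complemented with human TDP1, screened without camptothecin (DMSO vehicle only), 400 cells/well. Compounds pin-transferred, cells incubated at 37 °C for at least 48 hr. Growth read as ATP-dependent luminescence (CellTiter-Glo, 30 min at RT).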
HT1080 IDH1KD tx = HT-1080 IDH1 knockdown cell toxicity (counter line); HT-1080 IDH1 knockdown viability, ATP luminescence, 48 h; AID 686971; Potency, µM (top dose mostly 46.1 µM), most hits filed as cytotoxic; actives 2% (n = 360,000)
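Knockdown cells (IDH1KD HT-1080) received compounds 2 h after plating at 750 cells/well and were kept 48 h at 37 °C in 5% FBS RPMI. A CellTiter-Glo luminescence read gave % activity for curve fitting.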
KB-V1 cytotox = kills drug-selected multidrug resistant KB-V1 cells | Potency, µM (top dose mostly 46.1 µM), most hits filed as cytotoxic | AID 1347076 | KB-V1 MDR cells viability, CellTiter-Glo, 72 h | actives 3.4% (n = 400,000); note: nearly all actives have a fitted effect of over 60% in size
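Cytotoxicity toward P-gp-expressing KB-V1 cells was determined as loss of CellTiter-Glo luminescence after 72 h at 37 degrees C. Compounds were tested in quantitative HTS format across a concentration range, with curves fitted to normalized data.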
KB-3-1 cytotox = KB-3-1 parental cell cytotoxicity | KB-3-1 viability, CellTiter-Glo ATP luminescence, 72 h | Potency, µM (highest dose often 46.1 µM), actives largely listed as cytotoxic | actives 1.4% (n = 400,000) | AID 1347075; note: nearly all actives have a fitted effect of over 60% in size
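Cytotoxicity measured as CellTiter-Glo luminescence after 72 h at 37 C. Compound titrations were pinned onto drug-naive KB-3-1 parental adenocarcinoma cells grown in DMEM with 10% FBS, and normalized data fitted to concentration-response curves.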
DT40 TDP1 CPT = DT40-hTDP1 cell growth loss with CPT | chicken DT40 Tdp1-/-;hTDP1 cells + 20 nM CPT, ATP luminescence, 48 h | Potency, µM (series often up to 46.2 µM), usual class: inhibitors | actives 12% (n = 420,000) | AID 686979; note: nearly all actives have a fitted effect of over 55% in size
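Cell growth measured by CellTiter-Glo luminescence after a minimum 48 h, 37 C compound exposure with 20 nM CPT in Tdp1-knockout DT40 cells stably expressing hTDP1, seeded 400/well; qHTS titration format.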
HT1080-NT tox = kills 2HG-producing HT-1080-NT fibrosarcoma cells | Potency, µM (series often up to 46.1 µM), hits mostly cytotoxic | actives 1.6% (n = 360,000) | HT-1080-NT fibrosarcoma viability, CellTiter-Glo ATP luminescence, 48 h;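 note: NT is the 2HG producing partner of a matched IDH1 knockdown line; nearly all actives have a fitted effect of over 55% in size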
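750 cells/well, RPMI + 5% FBS; 2 h settle, compound pin-transfer, 48 h at 37 degrees C. CellTiter-Glo 10 min RT, luminescence. Normalized to DMSO and media-only wells.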
A number is an active result; 0 = inactive; ? = inconclusive; - = not tested or not shown. Calls come from the whole dose curve; as a rule, active = well fitted curve in the direction sought with a large enough effect; inconclusive = small, poorly fitted or top-dose-only effect, or another doubt; inactive = no such curve, though single readings can be large; an effect the other way counts as inactive or inconclusive.

SMILES	DT40 TDP1 no CPT	HT1080 IDH1KD tx	KB-V1 cytotox	KB-3-1 cytotox	DT40 TDP1 CPT	HT1080-NT tox
CCCCC(=O)O[C@H]1CC[C@H]2[C@@H]3CCc4cc(O)ccc4[C@H]3CC[C@]12C	?	?	?	?	?	21µM
CSc1cccc(NC(=O)C2CCCN(S(=O)(=O)c3ccc4c(c3)CCCN4C(C)=O)C2)c1 (configuration not stated)	20.6µM	-	?	0	18.4µM	-
O=C(CSc1n[nH]c(=O)[nH]c1=O)N/N=C/c1ccccc1O	0	0	0	0	13µM	0
Cc1cc(C)c(S(=O)(=O)NCCc2sc3nc(-c4ccc(F)cc4)nn3c2C)c(C)c1	20.6µM	-	-	-	?	-
CCCn1nc(C(=O)Nc2nc(-c3ccccn3)cs2)c2ccccc2c1=O	2.3µM	?	0	?	7.3µM	?
CC1=C(C(=O)N2CCCCCC2)CC(CC(=O)NC2CCCCC2)C(=O)N1CCC1=CCCCC1 (configuration not stated)	?	0	0	0	13µM	0
COc1ccc(C)cc1NC(=O)CN1CCN(c2ccc(F)cc2)CC1	23.1µM	0	0	0	20.6µM	0
COc1ccc(CC(=O)NC(c2ccccc2)c2ccc(C)cc2)c(OC)c1 (configuration not stated)	18.4µM	0	0	0	?	0
CCOc1cc(-c2nnc(-c3ccco3)o2)cc(OCC)c1OCC	12µM	0	?	0	18µM	0
Clc1ccc(-n2cnc3c(Cl)ncnc32)cc1Cl	6.5µM	0	0	0	4.6µM	0
CCOc1ccc(CC(=O)NCCc2csc(-c3ccc(Cl)cc3)n2)cc1	16µM	-	0	0	?	-
CN(Cc1ccccc1)c1ccc(C=O)cc1	?	-	0	0	?	-
Cc1c(C(=O)NCC2CCCO2)oc2ccc(Br)cc12 (configuration not stated)	?	0	0	0	?	0
CC1CN(S(=O)(=O)c2ccc(F)cc2)C(C)N1C(=O)N1CCOCC1 (configuration not stated)	0	0	0	0	0	0
Cc1cc(OC(F)F)ccc1NC(=O)Nc1ccc([N+](=O)[O-])cc1	18.4µM	0	?	?	14.6µM	0
CCCCOc1ccc(/C=N/NC(=S)Nc2cccc(C)c2C)cc1	?	0	?	0	?	0
Cc1ccc(S(=O)(=O)N(C)C)cc1NC(=O)CN1C(=O)NC2(CCc3ccccc32)C1=O (configuration not stated)	0	0	0	?	0	0
Cc1sc2ncn(CC(=O)NCCCN3CC(C)CC(C)C3)c(=O)c2c1S(=O)(=O)N1CC(C)CC(C)C1 (configuration not stated)	?	0	?	0	18µM	0
COc1cc2c(c(OC)c1OC)-c1ccc(N(C)CC(OC)OC)c(=O)cc1[C@@H](NC(C)=O)CC2	0.65µM	0.65µM	?	0.52µM	1.3µM	?
Cc1cc(=O)oc2c(CN3CCCCC3)c(O)ccc12	?	0	0	0	0	0
CCOc1cc(/C=C/c2cc(C(=O)O)c3ccccc3n2)ccc1O	0	0	0	0	0	0
Cc1ccc(S(=O)(=O)N2CCN(C(=O)COc3ccc(Br)cc3)CC2)cc1	?	0	16µM	0	?	0
O=C(COC(=O)c1ccc(O)cc1)c1ccc2c(c1)OCCO2	0	0	0	0	0	0
CCn1cc(CCCC(=O)NCc2ccccc2OC)c2ccccc21	?	0	0	0	0	0
CC(C)(C)c1ccc(C(=O)NC(=S)NCc2cccnc2)cc1	18µM	0	?	0	16µM	0
SMILES	DT40 TDP1 no CPT	HT1080 IDH1KD tx	KB-V1 cytotox	KB-3-1 cytotox	DT40 TDP1 CPT	HT1080-NT tox
COc1cc(/C=C/C(=O)O)ccc1O	0	0	0	0	0	0
CC(C)CCNC(=O)c1cccc(C(=O)NCCC(C)C)c1	?	0	0	0	?	0
N#C/C(=C\N1CCOCC1)c1ccccc1	0	0	0	0	0	0
O=c1c2ccccc2ncn1Cc1nc2ccccc2s1	0	0	0	0	0	0
CC(C)COc1cccc(-c2cc(C(=O)N/N=C/c3ccncc3)c3ccccc3n2)c1	?	18µM	?	?	9.2µM	0
COC(=O)[C@@]12C[C@@H](CC(=O)N3CCOCC3)C(=O)N(Cc3ccco3)C1=CCC(C)(C)C2	0	0	0	0	0	0
O=C1/C(=C/c2ccc(O)c([N+](=O)[O-])c2)SC(=S)N1Cc1ccccc1	18.4µM	0	?	?	?	23.1µM
COc1ccc(CC(=O)N2CCN(c3ccccn3)CC2)cc1OC	0	0	0	0	0	0
COc1ccc(OC)c(NC(=O)CCNC(=O)c2ccco2)c1	0	0	?	0	0	?
Cc1ccc(/C=C2\SC(=S)N(CCC(=O)N3CCOCC3)C2=O)cc1	18.4µM	0	?	11.6µM	16.4µM	0
COc1ccccc1NC(=O)COC(=O)c1[nH]c(=O)[nH]c(=O)c1N	0	0	0	0	0	0
CN(C)c1ccc(N=Cc2ccco2)cc1	5.17µM	?	0	0	8.2µM	0
COCCNC(=O)C1C(=O)Nc2ccccc2C(=O)N1Cc1ccccc1 (configuration not stated)	0	0	0	0	0	0
CCOc1c(OC)cccc1C1CC(=O)Nc2cc(OC)c(OC)cc21 (configuration not stated)	18µM	0	0	0	?	0
COC(=O)c1cc(CSc2nc3ccccc3[nH]2)oc1C	23µM	0	2.9µM	21µM	15µM	0
NC(=O)C1CCCN(S(=O)(=O)c2ccc3ccccc3c2)C1 (configuration not stated)	0	0	0	0	0	0
O=C(NCCc1c[nH]c2ccccc12)c1ccc(Cl)cc1	?	0	0	0	0	0
CCOC(=O)c1c(NC(=S)NC(=O)c2ccc(Cn3cc(Cl)cn3)o2)sc2c1CCCCC2	?	0	0	?	?	0
O=c1cc(-c2ccccc2)c2ccc(O)cc2o1	?	0	0	0	0	0
Cc1ccccc1CNC(=O)c1cc2cccc3c2n1CC(C)S3 (configuration not stated)	?	-	0	0	?	-
NNC(=O)c1ccc(N2CCc3ccccc32)c([N+](=O)[O-])c1	?	0	0	0	0	0
COc1ccc(-c2[nH]ncc2N=Nc2ccccc2)cc1	?	16.4µM	?	?	?	16.4µM
